Data on eight compounds can be found in PubChem BioAssay.

Experiment [1] is described as follows: stimulators of insulin release from INS-1E, primary screen, cell-based, 5 mM glucose, NPC library (AID 1117329). The conditions noted are these: rat INS-1E insulin secretion, at 10 µM, stronger effect = higher value.
The nature of experiment [2]: growth inhibition of GSK3B-pretreated HCT116 cells – cell-based, CellTiter-Glo, 0.2 to 20 µM (AID 1117336;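 active = compounds lowering colon cancer cell viability after pretreatment blocking the GSK3B kinase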). The note with it: HCT116 viability after GSK3B inhibitor, at 20 µM, stronger effect = higher value.
The nature of experiment [3]: inhibition of endothelial tube formation, primary screen, imaging, VEGF stimulated, CD31 staining, tube area, NPC library (AID 1117340;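 active = compound that reduces growth-factor-driven endothelial tube area in a mixed cell culture, no cutoff stated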). The conditions noted are these: VEGF-stimulated ADSC/ECFC co-culture, at 10 µM, stronger effect = higher value.
A short description of experiment [4]: glucagon-like peptide 1 release enhancers, primary assay, NCI-H716 cell line, NPC library (AID 1117341;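 active = compound raises GLP1 secretion from the human gut endocrine cells, with no numeric limit stated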). The note with it: NCI-H716 cells, at 10 µM, stronger effect = higher value.
A short description of experiment [5]: HCT116 colon cancer cell growth inhibition, primary screen, CellTiter-Glo luminescence, NPC library (AID 1117342;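 active = compounds that lower survival of HCT116 colon cancer cells in the luminescence readout, no numeric limit stated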). The conditions noted are these: at 20 µM (top of the series). Background: Cellular ATP, detected with luciferase, serves as a proxy for viable cell number.
The nature of experiment [6]: CellTiter-Glo luminescent readout of SW480 viability loss, NPC library primary (AID 1117343;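 active = compounds that lower viability of the colon cancer cells in the luminescence readout, with no numeric limit stated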). The conditions noted are these: CellTiter-Glo luminescence; at 20 µM (top of the series).
Experiment [7] can be described thus: decreased DLD-1 cellular survival, CellTiter-Glo luminescent readout, NPC compound collection, primary HTS (AID 1117346;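 active = compounds that lower survival of DLD-1 colon cancer cells in the luminescence readout, no cutoff given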). The conditions noted are these: DLD-1 viability, CellTiter-Glo luminescence; at 20 µM (top of the series).
In experiment [8] the target is 6-phosphogluconate dehydrogenase, decarboxylating (Homo sapiens) (UniProt P52209). Description: 6PGD enzyme inhibitors, primary screen, biochemical, human, recombinant enzyme, NADPH absorbance (AID 1159550;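 active = at least 20% inhibition of 6-phosphogluconate dehydrogenase activity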). The conditions noted are these: recombinant 6PGD, NADPH absorbance 341 nm; at 10 µM; stronger effect = higher value.
Experiment [9] is described as follows: differential killing of epithelial or mesenchymal cells, primary screen, imaging, PC-3E GFP, TEM4-18 mCherry, co-culture (AID 1345086;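 active = compounds killing one labelled cell type while sparing the other, by normalised counts and ratio limits, not self-fluorescent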;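 for all read-outs here: cells exposed to compound for 72 h before imaging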;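 for red/green cell ratio (normalised): normalised mesenchymal count divided by normalised epithelial count so high means epithelial killing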). The note with it: imaging cell counts, at 1 µM; for red/green cell ratio (normalised): actives lie on both sides, counts scaled to control wells, 1 = unselective.
Experiment [10] in a line: modulation of C. elegans fzo-1 (AID 1259413; call rule not given here;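 note: fzo-1 mutant C. elegans worms in liquid wells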). The note with it: C. elegans fzo-1 modulator screen, mean read-out; stronger effect = higher value.
A short description of experiment [11]: growth inhibition of DIPG glioma cells, dose response, cell-based, SU-DIPG-XVII, MIPE5.0, CellTiter-Glo, qHTS (AID 1347060; cut-off not given, nearly all actives have AC50 up to about 26 µM;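 note: cells exposed to compound for 48 hours before viability readout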). The conditions noted are these: SU-DIPG-XVII viability, CellTiter-Glo ATP luminescence.
Experiment [12] can be described thus: growth inhibition of DIPG glioma cells, dose response, cell-based, SU-DIPG-XIII, MIPE5.0, CellTiter-Glo, qHTS (AID 1347064; cut-off not given, nearly all actives have AC50 up to about 23 µM;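 note: cells exposed to compound for 48 hours before the viability read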). The note with it: SU-DIPG-XIII viability, CellTiter-Glo ATP luminescence.
[13] abbreviates: measured here: epithelial PC-3E GFP cell survival.
Where [14] appears, read: measured here: mesenchymal TEM4-18 mCherry cell survival.

The structures appear in SMILES notation. Results filed as inconclusive are left out. Calls of active or inactive are those of the source.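 Rule for the calls, unless noted: active = compound raises insulin release from rat beta cells at 5 mM glucose, no numeric limit stated; inactive = the rest.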 Starred links: 1 amine or outer side, 2 acyl side, 3 side chain; linkers in the order of their positions; H or OH if unused. Positions of bridges follow the written chain, without caps; N, C: chain ends. Non-standard residues stand in square brackets, D forms with d. Residues, ends and D or L forms follow the SMILES beside them. Chains are numbered I, II in the order given. Actinocin(9to1) = Cc1c2oc3c(C)ccc(C(=O)[*:1])c3nc-2c(C(=O)[*:2])c(N)c1=O; NMeV = CN[C@H](C(=O)O)C(C)C; Sar = CNCC(=O)O

Sequence of 6-phosphogluconate dehydrogenase, decarboxylating (Homo sapiens) (P52209 whole entry, looked up): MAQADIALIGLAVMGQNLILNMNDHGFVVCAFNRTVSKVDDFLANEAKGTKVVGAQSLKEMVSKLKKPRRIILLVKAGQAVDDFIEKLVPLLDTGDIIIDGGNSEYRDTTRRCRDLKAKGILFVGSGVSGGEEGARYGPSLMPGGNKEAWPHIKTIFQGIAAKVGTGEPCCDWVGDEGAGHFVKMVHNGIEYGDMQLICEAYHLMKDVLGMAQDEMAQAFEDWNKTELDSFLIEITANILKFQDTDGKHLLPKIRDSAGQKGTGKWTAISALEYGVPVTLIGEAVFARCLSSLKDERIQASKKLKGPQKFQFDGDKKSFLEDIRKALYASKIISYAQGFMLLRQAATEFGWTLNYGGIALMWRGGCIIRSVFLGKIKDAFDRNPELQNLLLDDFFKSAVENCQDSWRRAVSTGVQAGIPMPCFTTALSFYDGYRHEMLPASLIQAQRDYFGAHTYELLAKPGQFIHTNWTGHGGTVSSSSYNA

The inhibition is the change of the read-out against control, counted positive when it falls. As to `Cc1c(C(=O)O)c(O)cc2c1C(=O)c1c(O)c([C@@H]3O[C@H](CO)[C@@H](O)[C@H](O)[C@H]3O)c(O)c(O)c1C2=O`, in experiment [1], the insulin secretion stimulation was 4.4% (inactive). In addition, the viability decrease in [2] is 46.7% (inactive). The tube area decrease in experiment [3] was 24.4% (inactive). The GLP1 secretion stimulation in experiment [4] is -1.7% (inactive). Also, the inhibition of viability in experiment [5] is 35% (inactive). Moreover, the values for the viability decrease (inhibition) in [6] and in experiment [7] were 53.2% (active) and 34.5% (inactive), respectively. For the same compound, the inhibition in experiment [8] was -2.65% (inactive).
On to `Oc1c(I)cc(I)c2cccnc12`, for which, in experiment [1], the insulin secretion stimulation was 0.55% (inactive). For the same compound, the viability decrease in [2] is 102% (active). Besides, in [3], the tube area decrease was 108% (active). The GLP1 secretion stimulation in [4] is -3.1% (inactive). Moreover, the inhibition of viability in experiment [5] is 89.9% (active). Also, the viability decrease (inhibition) in experiment [6] is 147% (active); in experiment [7] it was 96.2% (active). Besides, the inhibition in experiment [8] is -4.02% (inactive). Further, the red/green cell ratio (normalised) in [9] was 1.31 (inactive). The normalised cell number in experiment [9] (setting [13]) was 1.01; in experiment [9] (setting [14]), 1.32.
Turning to `Cc1c2oc3c(C)ccc(C(=O)N[C@@H]4C(=O)N[C@H](C(C)C)C(=O)N5CCC[C@H]5C(=O)N(C)CC(=O)N(C)[C@@H](C(C)C)C(=O)O[C@@H]4C)c3nc-2c(C(=O)N[C@@H]2C(=O)N[C@H](C(C)C)C(=O)N3CCC[C@H]3C(=O)N(C)CC(=O)N(C)[C@@H](C(C)C)C(=O)O[C@@H]2C)c(N)c1=O` (I: T[dV]P[Sar][NMeV] / II: T[dV]P[Sar][NMeV]; ester I:1-I:C, II:1-II:C; linker I:N-II:N via Actinocin(9to1)), in [1], the insulin secretion stimulation was 1% (inactive). Besides, the viability decrease in experiment [2] is -75.8% (active). For the same compound, the tube area decrease in experiment [3] was 110% (active). The GLP1 secretion stimulation in [4] was 1.9% (inactive). Further, the inhibition of viability in [5] was 37.8% (active). Also, the viability decrease (inhibition) in [6] was 70.6% (active); in [7], 69.3% (active). Moreover, the inhibition in experiment [8] is -6.87% (inactive). Also, the mean signal in experiment [10] was 256 (inactive).
By AC50 is commonly meant the concentration giving half of the maximal activity seen. On to `CCN(CC)CCOc1ccc(/C(=C(\Cl)c2ccccc2)c2ccccc2)cc1`, for which, in [1], the insulin secretion stimulation was 3.6% (inactive). Further, the viability decrease in experiment [2] was 102% (active). Moreover, the tube area decrease in [3] is 110% (active). For the same compound, the GLP1 secretion stimulation in [4] is 22.8% (active). Moreover, in experiment [5], the inhibition of viability was 102% (active). Also, the values for the viability decrease (inhibition) in experiment [6] and in experiment [7] were 124% (active) and 103% (active), respectively. Also, the inhibition in experiment [8] was -19.7% (inactive). Besides, the mean signal in experiment [10] is 199 (inactive). The red/green cell ratio (normalised) in [9] is 1.05 (inactive). The normalised cell number is 1.43 in experiment [9] (setting [13]) and 1.5 in experiment [9] (setting [14]). The values for the half-maximal activity concentration (AC50) in experiment [11] and in experiment [12] were 8.33 µM (active) and 11.8 µM (active), respectively.
As to `NC(N)=Nc1nc(CSCC/C(N)=N/S(N)(=O)=O)cs1`, the insulin secretion stimulation in experiment [1] is 2.8% (inactive). Moreover, the viability decrease in [2] was 6.7% (inactive). The tube area decrease in experiment [3] was 6.4% (inactive). Also, the GLP1 secretion stimulation in [4] was 1.4% (inactive). Besides, the inhibition of viability in experiment [5] is -8.7% (inactive). For the same compound, the viability decrease (inhibition) in experiment [6] is 0.7% (inactive); in experiment [7], -10.3% (inactive). The inhibition in experiment [8] was 5.97% (inactive). Further, the mean signal in experiment [10] is 276 (inactive).
Consider `C[C@@H]1C[C@H]2[C@@H]3CCC4=CC(=O)C=C[C@]4(C)[C@@]3(F)[C@@H](O)C[C@]2(C)[C@@]1(O)C(=O)COP(=O)(O)O`, for which the insulin secretion stimulation in [1] was -6.4% (inactive). For the same compound, the viability decrease in experiment [2] was -4.3% (inactive). Also, in [3], the tube area decrease is 0.7% (inactive). For the same compound, the GLP1 secretion stimulation in experiment [4] is -2.2% (inactive). Moreover, the inhibition of viability in [5] was 2.57% (inactive). Also, the results for the viability decrease (inhibition) in [6] and in experiment [7] were 24.1% (inactive) and -4.8% (inactive), respectively. In addition, the inhibition in experiment [8] is -4.39% (inactive).
Consider `CCN(CC)CCNC(=O)COc1ccc(OC)cc1`, for which, in experiment [1], the insulin secretion stimulation was 1.8% (inactive). The viability decrease in experiment [2] was -5.3% (inactive). In addition, in experiment [3], the tube area decrease is -8.1% (inactive). The GLP1 secretion stimulation in experiment [4] is 2.1% (inactive). The inhibition of viability in [5] was -18.7% (inactive). The values for the viability decrease (inhibition) in [6] and in experiment [7] were 22.1% (inactive) and -6.15% (inactive), respectively. In experiment [8], the inhibition is -14.6% (inactive). For the same compound, in experiment [9], the red/green cell ratio (normalised) is 1.07 (inactive). The normalised cell number in experiment [9] (setting [13]) turned out to be 1.11; in experiment [9] (setting [14]) it was 1.18.
As for `Oc1c(Br)cc(Br)c2cccnc12`, in [1], the insulin secretion stimulation was 2.4% (inactive). In experiment [2], the viability decrease was 113% (active). Moreover, in [3], the tube area decrease is 108% (active). Also, the GLP1 secretion stimulation in experiment [4] is 4.3% (inactive). Moreover, the inhibition of viability in experiment [5] is 96.7% (active). Besides, the results for the viability decrease (inhibition) in experiment [6] and in experiment [7] were 153% (active) and 99.7% (active), respectively. In [8], the inhibition was 4.35% (inactive).
